Results on seven molecules are retold here after PubChem BioAssay (NCATS).

In assay [1] the target is Peroxisome proliferator-activated receptor delta (Homo sapiens) (UniProt Q03181). In words: qHTS assay for small molecule agonists of peroxisome proliferator-activated receptor delta signaling (AID 588534).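 Also: 0% = DMSO basal wells and 100% = positive control agonist at 10 µM.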 The method in brief: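 Cell-based beta-lactamase reporter assay run in agonist mode: cells seeded and incubated 5 hrs at 37 C, compounds added and incubated 18 hrs at 37 C. CCF4 dye fluorescence read after 2 hrs at RT; EC50 and efficacy from Hill fits.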
Chain of Peroxisome proliferator-activated receptor delta (Homo sapiens) (Q03181 whole entry, looked up): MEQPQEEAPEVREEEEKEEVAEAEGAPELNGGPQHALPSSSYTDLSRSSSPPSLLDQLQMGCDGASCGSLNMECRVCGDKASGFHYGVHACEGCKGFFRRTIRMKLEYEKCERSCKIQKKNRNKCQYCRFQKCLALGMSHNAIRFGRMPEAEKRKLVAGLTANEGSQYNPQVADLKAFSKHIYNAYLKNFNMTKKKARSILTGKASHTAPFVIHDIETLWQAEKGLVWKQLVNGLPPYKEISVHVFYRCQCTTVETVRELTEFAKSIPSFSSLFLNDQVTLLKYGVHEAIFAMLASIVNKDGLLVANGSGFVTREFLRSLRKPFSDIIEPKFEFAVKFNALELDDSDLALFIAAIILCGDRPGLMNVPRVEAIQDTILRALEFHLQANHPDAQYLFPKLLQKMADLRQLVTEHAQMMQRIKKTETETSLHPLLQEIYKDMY
In general terms: Quantitative high-throughput screening tests each substance at several concentrations.

The target in assay [2] is Estrogen receptor (Homo sapiens) (UniProt P03372). In words: qHTS assay for small molecule antagonists of estrogen receptor alpha signaling (AID 588513; active = well fitted curve in the direction sought with a large enough effect in the signal ratio, with a control signal flat, not every such curve was filed as active; the % refers to the signal ratio; also: % is scaled to controls: 0 for no effect and ±100 for the full control effect). The method in brief: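 Fluorescence from CCF4 substrate after 2 h at room temperature gave reporter activity; cells had been exposed to compound and 0.5nM 17-beta-estradiol for 18 h at 37 C. Hill-equation fitting yielded IC50 and maximal response.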
Chain of Estrogen receptor (Homo sapiens) (P03372 whole entry, looked up): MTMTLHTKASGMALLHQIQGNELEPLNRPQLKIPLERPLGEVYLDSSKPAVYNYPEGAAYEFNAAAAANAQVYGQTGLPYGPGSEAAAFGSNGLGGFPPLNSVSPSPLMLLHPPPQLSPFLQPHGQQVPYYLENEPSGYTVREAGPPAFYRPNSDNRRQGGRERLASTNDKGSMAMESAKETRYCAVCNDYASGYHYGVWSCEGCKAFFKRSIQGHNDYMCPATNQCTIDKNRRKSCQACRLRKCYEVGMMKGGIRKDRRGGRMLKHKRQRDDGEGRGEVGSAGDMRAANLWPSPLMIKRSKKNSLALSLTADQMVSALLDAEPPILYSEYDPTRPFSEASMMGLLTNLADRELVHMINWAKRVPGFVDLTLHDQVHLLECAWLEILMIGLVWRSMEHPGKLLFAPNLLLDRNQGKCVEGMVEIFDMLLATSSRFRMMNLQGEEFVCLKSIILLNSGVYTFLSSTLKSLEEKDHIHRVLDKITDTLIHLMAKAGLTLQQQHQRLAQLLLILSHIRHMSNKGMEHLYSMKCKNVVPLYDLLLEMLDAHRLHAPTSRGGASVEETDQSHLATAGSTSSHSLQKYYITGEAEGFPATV

Assay [3] has the same target. Nature of the assay: qHTS assay for small molecule agonists of estrogen receptor alpha signaling (AID 588514).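 Also: 0% = vehicle only and 100% = reference agonist; nearly all actives have a fitted effect of over 70% in size.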 The method in brief:
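ER-alpha-UAS-bla GripTite HEK 293 cells in medium with 2% charcoal/dextran-treated FBS were treated with compound titrations at 37 C for 18 hrs; beta-lactamase reporter read by CCF4 fluorescence after 2 hrs at RT.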

The target of assay [4] is Glucocorticoid receptor (Homo sapiens) (UniProt P04150). Nature of the assay: qHTS assay for small molecule antagonists of glucocorticoid receptor signaling (AID 588533; active = well fitted inhibition curve with a large enough effect in the signal ratio, with a control signal flat, not every such curve was filed as active; the % refers to the signal ratio; also: % is scaled to controls: 0 for no effect and ±100 for the full control effect). The procedure, abridged: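 Antagonist-mode qHTS: compound titrations added to GRE-bla HeLa cells, then dexamethasone 2 nM final; 18 h, 37 C. CCF4 FRET fluorescence normalized to dexamethasone and DMSO; IC50 from Hill fit.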
Chain of Glucocorticoid receptor (Homo sapiens) (P04150 whole entry, looked up): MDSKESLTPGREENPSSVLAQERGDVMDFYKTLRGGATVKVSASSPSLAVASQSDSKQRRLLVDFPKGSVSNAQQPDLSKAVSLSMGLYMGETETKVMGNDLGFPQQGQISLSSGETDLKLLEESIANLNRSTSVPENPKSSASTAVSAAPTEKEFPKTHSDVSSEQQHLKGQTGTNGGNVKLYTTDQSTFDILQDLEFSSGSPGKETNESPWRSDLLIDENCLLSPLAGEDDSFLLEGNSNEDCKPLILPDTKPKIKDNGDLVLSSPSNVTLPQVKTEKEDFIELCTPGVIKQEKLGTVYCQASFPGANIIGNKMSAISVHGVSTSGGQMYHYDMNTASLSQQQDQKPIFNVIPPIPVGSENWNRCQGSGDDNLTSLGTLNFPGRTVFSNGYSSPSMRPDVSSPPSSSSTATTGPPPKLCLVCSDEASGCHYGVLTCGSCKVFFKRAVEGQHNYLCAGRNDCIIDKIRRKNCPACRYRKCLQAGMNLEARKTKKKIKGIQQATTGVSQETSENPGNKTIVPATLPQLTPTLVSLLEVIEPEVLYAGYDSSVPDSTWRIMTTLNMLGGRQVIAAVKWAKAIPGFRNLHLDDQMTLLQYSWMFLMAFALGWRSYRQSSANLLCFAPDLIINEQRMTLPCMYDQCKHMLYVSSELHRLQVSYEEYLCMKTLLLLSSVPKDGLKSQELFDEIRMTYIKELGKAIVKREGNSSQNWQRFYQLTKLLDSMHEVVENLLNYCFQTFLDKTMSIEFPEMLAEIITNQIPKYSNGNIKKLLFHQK

Assay [5] concerns the target Peroxisome proliferator-activated receptor gamma (Homo sapiens) (UniProt P37231). In words: qHTS assay for small molecule agonists of peroxisome proliferator-activated receptor gamma signaling (AID 588536; active = well fitted curve in the direction sought with a large enough effect in the signal ratio, with a control signal flat, not every such curve was filed as active; the % refers to the signal ratio;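 also: 0% = DMSO basal wells and 100% = rosiglitazone at 2 µM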). The method in brief:
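Test agents, titrated, stimulated HEK293 UAS-bla cells overnight (16 h, 37 C). Substrate CCF4 was then added for two hours at room temperature before fluorescence reading.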

The target in assay [6] is Vitamin D3 receptor (Homo sapiens) (UniProt P11473). Nature of the assay: qHTS assay for small molecule antagonists of vitamin D receptor signaling (AID 588541).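 Also: receptor activated by calcitriol during compound treatment; series mostly up to about 77 µM; % is scaled to controls: 0 for no effect and ±100 for the full control effect.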 The method in brief:
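VDR-UAS-bla HEK293T cells in 2% charcoal-stripped FBS were stimulated with 1-alpha,25-dihydroxyvitamin D3 (3 nM final) plus compound for 16 h at 37 C. The beta-lactamase CCF4 readout was normalized to 50 nM agonist and DMSO, and Hill fits gave IC50.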

The nature of assay [7]: qHTS assay for small molecule agonists of retinoid X receptor alpha signaling (AID 588544).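 As to activation: 0% = DMSO basal wells and 100% = reference agonist.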 As to conditions: HEK293T RXRa-UAS-bla, beta-lactamase reporter, 18 h; 530 nm emission.
Assay [8] addresses Retinoic acid receptor RXR-alpha (Homo sapiens) (UniProt P19793). The description is as above.
Assay [9] can be described thus: qHTS assay for small molecule antagonists of retinoid X receptor alpha signaling (AID 588546; active = well fitted inhibition curve with a large enough effect in the signal ratio, with a control signal flat, not every such curve was filed as active; the % refers to the signal ratio;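 also: cells stimulated with 9-cis-retinoic acid as agonist; % is scaled to controls: 0 for no effect and ±100 for the full control effect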). The settings on record: HEK293T RXRa-UAS-bla, beta-lactamase ratio, antagonist mode; measured here: W530 green channel, cytotoxicity proxy. The method in brief:
(§1)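 Beta-lactamase reporter inhibition, read as CCF4 fluorescence ratio (ex 405, em 460/530 nm) after 2 h at RT. HEK293T UAS-bla cells, 2500/well, were stimulated with 9-cis-RA at 500 or 100 nM final alongside test compound for 18 h at 37 C.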

Assay [10] deals with Retinoic acid receptor RXR-alpha (Homo sapiens) (UniProt P19793). The assay is described as above. As to conditions: HEK293T RXRa-UAS-bla, beta-lactamase ratio, antagonist mode. The method in brief: as §1
Chain of Retinoic acid receptor RXR-alpha (Homo sapiens) (P19793 whole entry, looked up): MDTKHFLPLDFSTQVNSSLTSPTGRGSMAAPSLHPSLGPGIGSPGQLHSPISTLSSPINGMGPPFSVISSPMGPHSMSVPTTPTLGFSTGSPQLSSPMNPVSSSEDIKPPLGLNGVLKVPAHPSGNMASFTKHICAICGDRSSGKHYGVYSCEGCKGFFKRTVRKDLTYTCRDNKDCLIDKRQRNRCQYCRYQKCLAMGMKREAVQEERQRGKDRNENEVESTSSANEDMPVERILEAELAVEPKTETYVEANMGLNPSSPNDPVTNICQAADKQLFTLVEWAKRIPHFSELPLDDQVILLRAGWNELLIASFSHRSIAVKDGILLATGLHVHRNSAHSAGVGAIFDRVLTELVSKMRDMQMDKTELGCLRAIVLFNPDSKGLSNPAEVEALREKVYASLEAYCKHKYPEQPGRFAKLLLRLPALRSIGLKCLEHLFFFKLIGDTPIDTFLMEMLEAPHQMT
The target of assay [11] is Thyroid hormone receptor beta (Homo sapiens) (UniProt P10828). In words: qHTS assay for small molecule antagonists of thyroid hormone receptor beta signaling (AID 588547; active = well fitted inhibition curve with a large enough effect in the signal ratio, with a control signal flat, not every such curve was filed as active; the % refers to the signal ratio). The settings on record: TR-UAS-bla HEK293, beta-lactamase ratio, antagonist mode, 18 h. The method in brief:
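TR-UAS-bla GripTite HEK293 cells in 2% charcoal/dextran FBS medium; compounds 0.59 nM to 92 uM with T3 at 0.4nM final, 18 h at 37 C. Beta-lactamase read by CCF4 fluorescence (460/530 nm); Hill fits gave IC50 and efficacy.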

Assay [12] is described as follows: qHTS assay for small molecule activators of the p53 signaling pathway (AID 651743; active = well fitted activation curve with a large enough effect in the signal ratio, not every such curve was filed as active; the % refers to the signal ratio; also: series mostly up to about 92 µM; % of control where 0% means no effect). The settings on record: HCT-116 p53RE-bla, beta-lactamase FRET ratio, 16 h; activation: stronger effect = higher value. The method in brief: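 HCT-116 p53RE-bla, 4,000 cells/well; 5 h settle; cpd/DMSO 16 h, 37 C; LiveBLAzer B/G 2 h RT; fluorescence intensity.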
Assay [13] in a line: qHTS assay for environmental chemicals that activate the Aryl hydrocarbon Receptor (AhR) signaling pathway (AID 651777; active = well fitted curve in the direction sought with a large enough effect; an effect the other way counts as inactive or inconclusive; also: % of control where 0% means no effect; nearly all actives have a fitted effect of over 15% in size). As to conditions: 1A2-DRE human hepatoma cells, luciferase, 24 h; activation: stronger effect = higher value. The procedure, abridged: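 Following a 24 hr incubation with test chemicals at 37 C and 5% CO2, 1A2-DRE human hepatoma cells received One-Glo reagent; after 30 min at room temperature, luciferase output reflected CYP1A2 induction via AhR.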

For assay [14], the target named is Peroxisome proliferator-activated receptor alpha (Homo sapiens) (UniProt Q07869). In words: qHTS assay for small molecule agonists of the peroxisome proliferator-activated receptor alpha (PPARalpha) signaling pathway (AID 651778; active = well fitted curve in the direction sought with a large enough effect; an effect the other way counts as inactive or inconclusive; also: % of control where 0% means no effect). The settings on record: PathHunter PPARalpha complementation, chemiluminescence, 6 h; max response: stronger effect = higher value. The procedure, abridged: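 Enzyme-fragment complementation assay in which ligand-bound PPARalpha translocates and forms an active enzyme that generates chemiluminescence. Cells were plated overnight, exposed to compound for 6 hr at 37 C, and then given detection reagent for 60 min at room temperature.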
Chain of Peroxisome proliferator-activated receptor alpha (Homo sapiens) (Q07869 whole entry, looked up, the tested form may be a part): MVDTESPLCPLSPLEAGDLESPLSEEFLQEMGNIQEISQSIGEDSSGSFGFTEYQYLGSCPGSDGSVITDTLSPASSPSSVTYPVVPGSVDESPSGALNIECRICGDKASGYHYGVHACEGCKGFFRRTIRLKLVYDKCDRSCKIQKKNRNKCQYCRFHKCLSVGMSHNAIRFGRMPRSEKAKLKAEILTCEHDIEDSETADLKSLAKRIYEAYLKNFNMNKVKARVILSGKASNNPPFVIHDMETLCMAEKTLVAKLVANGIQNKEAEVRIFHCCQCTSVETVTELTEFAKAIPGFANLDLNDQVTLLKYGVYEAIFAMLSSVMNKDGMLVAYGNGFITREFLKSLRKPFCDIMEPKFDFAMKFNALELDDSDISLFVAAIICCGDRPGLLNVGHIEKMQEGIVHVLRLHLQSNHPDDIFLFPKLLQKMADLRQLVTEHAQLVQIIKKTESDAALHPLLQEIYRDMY

Assay [15] can be described thus: qHTS assay for small molecule agonists of the antioxidant response element (ARE) signaling pathway measured by Nrf2-dependant transcriptional activity (AID 720636; active = well fitted curve in the direction sought with a large enough effect in the repeat runs; an effect the other way counts as inactive or inconclusive;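 also: HepG2 cells with an ARE-driven luciferase reporter; % of control where 0% means no effect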). The method in brief: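 ONE-Glo luminescence, read 30 min after reagent addition at room temperature, reflected ARE reporter activity in HepG2 cells that had been incubated with compound for 16 hr at 37 C in 1% dialyzed FBS.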

The nature of assay [16]: qHTS assay for small molecule agonists of the antioxidant response element (ARE) signaling pathway measured by Nrf2-dependant transcriptional activity - cell viability counter screen (AID 720653; active = well fitted curve in the direction sought with a large enough effect in the repeat runs; an effect the other way counts as inactive or inconclusive; also: % is scaled to controls: 0 for no effect and ±100 for the full control effect). As to conditions: ARE-bla HepG2 viability, CellTiter-Glo ATP luminescence, 16 h; max response: stronger effect = lower value. The procedure, abridged:
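ARE-bla HepG2 cells treated with compounds for 16 h at 37C; this counter screen measures viability as intracellular ATP by CellTiter-Glo luminescence after 30 min at room temperature.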

Assay [17] in a line: qHTS assay for cell viability of HEK293 cells (AID 743288; active = well fitted curve in the direction sought with a large enough effect; an effect the other way counts as inactive or inconclusive; also: % is scaled to controls: 0 for no effect and ±100 for the full control effect; nearly all actives have a fitted effect of over 50% in size). As to conditions: ATP luminescence (CellTiter-Glo), 18 h; max response: stronger effect = lower value. The method in brief: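 HEK293 parental, 2,000 cells/well; ≥5 h pre-incubation 37 C; pintool compound addition; 18 h, 37 C; CellTiter-Glo 30 min RT; luminescence read.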
Assay [18] is described as follows: qHTS assay for cell viability of the p53RE-bla HCT-116 cell line (AID 743292; active = well fitted curve in the direction sought with a large enough effect; an effect the other way counts as inactive or inconclusive; also: % is scaled to controls: 0 for no effect and ±100 for the full control effect; nearly all actives have a fitted effect of over 55% in size). The method in brief:
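After plating at 4,000 cells per well and a 5 h rest at 37 C, HCT-116 cells carrying p53RE-bla received test chemicals in DMSO. Sixteen hours later at 37 C, CellTiter-Glo was added and luminescence recorded following 30 min at room temperature.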

Assay [19] deals with Peroxisome proliferator-activated receptor gamma (Homo sapiens) (UniProt P37231). Nature of the assay: qHTS assay for small molecule antagonists of peroxisome proliferator-activated receptor gamma signaling (AID 588537; active = well fitted inhibition curve with a large enough effect in the signal ratio, with a control signal flat, not every such curve was filed as active; the % refers to the signal ratio;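 also: reporter cells co-stimulated with 50 nM rosiglitazone agonist during compound treatment; % of control where 0% means no effect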). The method in brief: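 Step one: plate 3000 HEK293 UAS-bla cells per well in medium with 1% stripped serum and hold 6-6.5 h at 37 C. Step two: add compound and 50 nM agonist for 16 h. Step three: CCF4 loading, fluorescence read.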
Chain of Peroxisome proliferator-activated receptor gamma (Homo sapiens) (P37231 whole entry, looked up): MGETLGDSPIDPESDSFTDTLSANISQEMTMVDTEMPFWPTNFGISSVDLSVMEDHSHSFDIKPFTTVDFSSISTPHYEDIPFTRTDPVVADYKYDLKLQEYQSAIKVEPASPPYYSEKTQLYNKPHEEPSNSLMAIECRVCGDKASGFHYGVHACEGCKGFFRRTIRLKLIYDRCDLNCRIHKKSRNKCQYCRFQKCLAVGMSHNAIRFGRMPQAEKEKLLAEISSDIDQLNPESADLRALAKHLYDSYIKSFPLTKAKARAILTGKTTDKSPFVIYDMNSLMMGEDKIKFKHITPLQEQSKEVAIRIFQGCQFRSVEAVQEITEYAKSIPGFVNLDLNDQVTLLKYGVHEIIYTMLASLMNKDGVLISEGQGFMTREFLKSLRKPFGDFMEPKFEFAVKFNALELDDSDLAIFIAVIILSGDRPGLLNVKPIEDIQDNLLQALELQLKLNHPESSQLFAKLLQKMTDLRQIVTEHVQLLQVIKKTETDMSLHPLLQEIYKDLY

The target in assay [20] is Thyroid hormone receptor beta (Homo sapiens) (UniProt P10828). Nature of the assay: qHTS assay for small molecule agonists of thyroid hormone receptor beta signaling (AID 588545). The method in brief: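 Cells (2500/well) were seeded, incubated 4 hrs at 37 C, dosed with a compound series, incubated 18 hrs, loaded with CCF4 dye for 2 hrs at RT, then read for fluorescence. Data were scaled between DMSO (0%) and 10 nM T3 (100%).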
Chain of Thyroid hormone receptor beta (Homo sapiens) (P10828 whole entry, looked up): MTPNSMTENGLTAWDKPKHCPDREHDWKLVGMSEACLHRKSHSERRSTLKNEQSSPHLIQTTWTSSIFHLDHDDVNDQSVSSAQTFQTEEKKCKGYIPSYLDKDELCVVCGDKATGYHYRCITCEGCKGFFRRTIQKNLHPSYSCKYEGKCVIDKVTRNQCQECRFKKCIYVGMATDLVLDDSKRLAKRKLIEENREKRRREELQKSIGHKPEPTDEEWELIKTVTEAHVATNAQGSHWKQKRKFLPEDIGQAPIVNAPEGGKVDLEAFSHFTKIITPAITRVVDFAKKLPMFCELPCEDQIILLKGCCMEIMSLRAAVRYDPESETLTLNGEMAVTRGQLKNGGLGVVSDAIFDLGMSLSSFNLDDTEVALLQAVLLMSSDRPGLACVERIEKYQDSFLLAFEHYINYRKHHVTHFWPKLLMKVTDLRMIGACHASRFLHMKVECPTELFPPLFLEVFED

SMILES strings stand for the structures. Values joined by “and” are separate entries in the source; they are usually repeats but may differ in a detail not shown here. Equal values may be shown once. Records with an inconclusive call do not appear. Active and inactive are the calls of the source. Unless noted, calls follow the shape of the full dose curve.

Chain of Vitamin D3 receptor (Homo sapiens) (P11473 whole entry, looked up): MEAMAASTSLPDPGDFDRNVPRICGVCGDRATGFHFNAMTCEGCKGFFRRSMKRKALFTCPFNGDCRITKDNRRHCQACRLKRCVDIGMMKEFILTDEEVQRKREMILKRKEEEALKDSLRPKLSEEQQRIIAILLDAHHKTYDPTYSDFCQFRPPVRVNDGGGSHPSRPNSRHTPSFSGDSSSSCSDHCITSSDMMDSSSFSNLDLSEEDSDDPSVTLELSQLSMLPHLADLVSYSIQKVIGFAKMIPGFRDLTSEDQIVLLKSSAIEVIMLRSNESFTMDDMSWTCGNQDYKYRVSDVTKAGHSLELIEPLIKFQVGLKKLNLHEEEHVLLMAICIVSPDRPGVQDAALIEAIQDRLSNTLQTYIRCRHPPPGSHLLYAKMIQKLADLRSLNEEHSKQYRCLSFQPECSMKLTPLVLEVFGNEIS

Take `C=C(C)c1ccccc1`: the outcome in [1] was inactive.
Consider `c1ccc2ncccc2c1`, for which the outcome in assay [1] was inactive.
In the case of `CNC(=O)Oc1cccc2c1OC(C)(C)C2O` (stereo unspecified), the Potency entry in assay [2], in assay [3], in assay [4], in [5], in assay [6] and in assay [8] was “inactive” throughout. Moreover, the Potency entry in assay [15] and in [18] was “inactive” throughout. Also, the molecule was called inactive in assay [1]. Also, the max response was -10.1% in assay [7]; -12.4% in assay [9]; -10.3% (inactive) in assay [10]; -1.14% (inactive) in assay [14]; -15.8% (inactive) in assay [16]; -0.251% (inactive) in assay [17]. The activity change % (negative = inhibition) in assay [11] is 7.05% (inactive). Moreover, the results for the activation in assay [12] and in [13] were -0.021% (inactive) and 0.301% (inactive), respectively.
For `C=CC(=O)NCO`, the Potency entry in [2], in [3], in assay [4], in assay [5], in assay [19] and in assay [6] was “inactive” each time. Besides, the Potency entry in [20], in assay [15] and in assay [18] was “inactive” throughout. Further, the molecule was classed as inactive in [1]. In addition, the max response in assay [7] is -12.6% and -9.15%; in assay [9], -9.77% and -7.1%; in assay [14] it was -1.6% (inactive) and -1.01% (inactive); in assay [16] it was -3.08% (inactive) and -9.83% (inactive); in assay [17], -8.84% (inactive) and -5.85% (inactive). Moreover, in [11], the activity change % (negative = inhibition) is 0.0569% (inactive). For the same molecule, the activation in assay [12] was 0.261% (inactive) and -0.511% (inactive); in assay [13], 0.0723% (inactive) and 1.42% (inactive).
For `CCOP(=S)(OCC)Oc1ncn(-c2ccccc2)n1`, the Potency result in assay [2], in assay [3], in [5], in assay [6], in assay [8] and in assay [20] was “inactive” each time. Further, the Potency result in [15] and in [18] was “inactive” each time. Further, the molecule was classed as inactive in assay [1]. In addition, the max response in assay [7] is -6.39%; in [9] it was -1.85%; in assay [10], -7.83% (inactive); in assay [14], -2.29% (inactive); in assay [16] it was -3.44% (inactive); in assay [17] it was -0.263% (inactive). In addition, in [11], the activity change % (negative = inhibition) is 4.61% (inactive).
Regarding `CCOP(=O)(OCC)SCSCC`, the Potency entry in assay [2], in assay [3], in assay [4], in assay [5], in [19] and in [6] was “inactive” throughout. The Potency result in assay [8], in [20], in assay [15] and in assay [18] was “inactive” throughout. In assay [1], the molecule was classed as inactive. Moreover, the max response in assay [7] is -4.7%; in assay [9], -15.2%; in [10] it was -5.71% (inactive); in assay [14], -4.89% (inactive); in [16], 2.19% (inactive); in assay [17], -3.03% (inactive). Besides, the activity change % (negative = inhibition) in [11] was 4.37% (inactive). For the same molecule, the activation in assay [13] is 0.0868% (inactive).
`Cc1cnc(C2=NC(C)(C(C)C)C(=O)N2)c(C(=O)O)c1` (stereo unspecified): the Potency result in assay [2], in assay [3], in [5], in assay [19], in assay [8] and in assay [20] was “inactive” each time. Also, the Potency entry in assay [15] and in assay [18] was “inactive” in each case. Further, in assay [1], the result was inactive. In addition, the max response in assay [7] was -18.8% and -4.8%; in [9] it was 8.17%; in assay [10], 9.76% (inactive); in assay [14], -1.29% (inactive) and -1.68% (inactive); in [16], -15.3% (inactive) and 23.5% (inactive); in assay [17] it was -9.43% (inactive) and 4.33% (inactive). For the same molecule, in [11], the activity change % (negative = inhibition) is -3.72% (inactive) and -20.5% (inactive). In addition, the activation is 0.249% (inactive) and -2.82% (inactive) in assay [12]; 1.97% (inactive) and -3.27% (inactive) in assay [13].
